“And” between values parts separate entries of the source, which are not always exact repeats. Equal entries are not always repeated. Inconclusive results are not listed. Entries that show only a call come without a potency. A number with no mark means an inactive call. The source made the active and inactive calls. The call rests on the fitted dose curve; in most records, active means well fitted inhibition curve with a large enough effect; inconclusive means small, poorly fitted or top-dose-only effect; inactive means flat fitted curve, though single readings scatter.
How the values were obtained:
[1] = system: NIH3T3; assay: Cytotoxic Profiling of Annotated Libraries Using Quantitative High-Throughput Screening (AID 1296008); conditions: Five cell lines viability, CellTiter-Glo ATP luminescence, 48-72 h; max response: stronger effect = lower value
Outline: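 Cells exposed to compounds for 48 or 72 hr at 37 degrees Celsius. Viability read as ATP-coupled luminescence with CellTiter-Glo after 10 min at room temperature.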

[2] = system: HEK293T; assay: qHTS assay to identify novel small-molecules to repurpose for Merkel cell carcinoma treatment (AID 1296009); conditions: MCC and control cell lines, CellTiter-Glo viability, 72 h; at 44.8 µM (top of the series) unless noted; further: potency means the concentration at half of the fitted maximal effect
Outline: (§1)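 CellTiter-Glo luminescence after 72 hr compound exposure at 37 degree celsius gave cell viability. Libraries NPC and MIPE were run as 8- and 11-point dose responses; RLUs normalized to DMSO (negative) and no-cell (cytotoxicity) controls.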

[3] = system: MCC-13; assay: as above; conditions: MCC and control cell lines, CellTiter-Glo viability, 72 h; series mostly up to 46 µM
Outline: as §1

[4] = system: MCC-26; assay: as above; conditions: MCC and control cell lines, CellTiter-Glo viability, 72 h; series mostly up to 46 µM
Outline: as §1

[5] = system: MKL-1; assay: as above; conditions: MCC and control cell lines, CellTiter-Glo viability, 72 h; series mostly up to 46 µM
Outline: as §1

[6] = system: MKL-2; assay: as above; conditions: MCC and control cell lines, CellTiter-Glo viability, 72 h; series mostly up to 46 µM
Outline: as §1

[7] = system: NIH3T3; assay: as above; conditions: MCC and control cell lines, CellTiter-Glo viability, 72 h; at 44.8 µM (top of the series) unless noted
Outline: as §1

[8] = system: UISO; assay: as above; conditions: MCC and control cell lines, CellTiter-Glo viability, 72 h; series mostly up to 46 µM
Outline: as §1

[9] = system: WaGa; assay: as above; conditions: MCC and control cell lines, CellTiter-Glo viability, 72 h; series mostly up to 46 µM
Outline: as §1
Further: nearly all actives have a fitted effect of over 60% in size.

Row | SMILES | outcome [1] | outcome [2] | Potency [3] | Potency [4] | Potency [5] | Potency [6] | outcome [7] | Potency [8] | Potency [9] | max response [1] | activity change, negative = cytotoxicity [3] | activity change, negative = cytotoxicity [4] | activity change, negative = cytotoxicity [5] | activity change, negative = cytotoxicity [6] | activity change, negative = cytotoxicity [8] | activity change, negative = cytotoxicity [9]
1 | CO/N=C(\C(=O)N[C@@H]1C(=O)N2C(C(=O)O)=C(CSc3nc(=O)c(O)nn3C)CS[C@H]12)c1csc(N)n1 | inactive | inactive | inactive | inactive | inactive | inactive | inactive | inactive | inactive | – | – | – | – | – | – | –
2 | CC1CC(OC(=O)C(O)c2ccccc2)CC(C)(C)N1C (stereo not given) | inactive | inactive | inactive | inactive | inactive | inactive | inactive | inactive | inactive | – | – | – | – | – | – | –
3 | CCCCN(CCCC)CCCOC(=O)c1ccc(N)cc1 | inactive | inactive | inactive | inactive | inactive | inactive | inactive | inactive | inactive | – | – | – | – | – | – | –
4 | C[C@H]1O[C@@H](n2cc(F)c(=O)[nH]c2=O)[C@H](O)[C@@H]1O | – | inactive | inactive | inactive | inactive | inactive | – | inactive | inactive | -23.8% | – | – | – | – | – | –
5 | Nc1ccc(S(=O)(=O)Nc2ccc(Cl)nn2)cc1 | – | inactive | inactive | inactive | inactive | inactive | – | inactive | inactive | 1.13% | – | – | – | – | – | –
6 | CCCCCCCCCCCCCCCC(=O)NCCO | – | inactive | inactive | inactive | inactive | inactive | – | inactive | inactive | 2.39% | – | – | – | – | – | –
7 | c1ccc2c(CC3=NCCN3)cccc2c1 | – | inactive | inactive | inactive | inactive | inactive | – | inactive | inactive | 1.32% | – | – | – | – | – | –
8 | CC(C)C(=O)c1c(C(C)C)nn2ccccc12 | – | – | inactive | inactive | inactive | inactive | – | inactive | inactive | -15.3% | – | – | – | – | – | –
9 | O=c1[nH]c(=O)c2[nH]c(=O)[nH]c2[nH]1 | inactive | – | – | – | – | – | inactive [at 9.27 µM] | – | – | – | -1.19% [at 9.22 µM] | -17% [at 9.22 µM] | -12.1% [at 9.22 µM] | 7.3% [at 9.22 µM] | -5.4% [at 9.22 µM] | -8.78% [at 9.22 µM]
10 | CC12CCC(CC1)C(C)(C)O2 | inactive | inactive | inactive | inactive | inactive | inactive | inactive | inactive | inactive | – | – | – | – | – | – | –
11 | NC(=O)c1ncn([C@@H]2O[C@H](CO)[C@@H](O)[C@H]2O)c1N | – | – | inactive | inactive | inactive | inactive | – | inactive | inactive | -10.7% | – | – | – | – | – | –
12 | Cc1ccc(C(C)C)cc2c(C)ccc1-2 | inactive | inactive | inactive | inactive | inactive | inactive | inactive | inactive | inactive | – | – | – | – | – | – | –
13 | C[C@]12CC[C@@H]3c4ccc(O)cc4CC[C@H]3[C@@H]1CCC2=O | – | inactive | inactive | inactive | inactive | inactive | – | inactive | inactive | 0.542% | – | – | – | – | – | –
14 | CC/C=C(\C(=O)N[C@@H]1C(=O)N2C(C(=O)OCOC(=O)C(C)(C)C)=C(COC(N)=O)CS[C@H]12)c1csc(N)n1 | – | – | inactive | inactive | inactive | inactive | – | inactive | – | -1.08% | – | – | – | – | – | –
15 | C[C@@H]1CCN(C(=O)[C@H](CCCN=C(N)N)NS(=O)(=O)c2cccc3c2NC[C@H](C)C3)[C@@H](C(=O)O)C1 | inactive | inactive | inactive | inactive | inactive | inactive | inactive | inactive | inactive | – | – | – | – | – | – | –
16 | CC[N+](CC)(CC)CCOc1ccc(/C=C/c2ccccc2)cc1 | – | – | inactive | inactive | 2.99 µM (active) | 1.68 µM (active) | – | 1.19 µM (active) | 1.88 µM (active) | -21.5% | – | – | – | – | – | –
17 | COc1ccc2c(c1)C(=O)N(CCc1ccc(S(=O)(=O)NC(=O)NC3CCCCC3)cc1)C(=O)C2(C)C | – | – | inactive | inactive | inactive | inactive | – | inactive | inactive | -19.1% and -11.5% | – | – | – | – | – | –
18 | Cc1cc2nc3c(=O)[nH]c(=O)nc-3n(C[C@H](O)[C@H](O)[C@H](O)CO)c2cc1C | – | – | inactive | inactive | inactive | inactive | – | inactive | inactive | 4.08% | – | – | – | – | – | –
19 | COc1ccc2cc1Oc1cc3c(cc1OC)CC[N+](C)(C)[C@H]3Cc1ccc(cc1)Oc1c(OC)c(OC)cc3c1[C@@H](C2)[N+](C)(C)CC3 | inactive | inactive | inactive | inactive | inactive | inactive | inactive | inactive | inactive | – | – | – | – | – | – | –
20 | C[C@@H]1C[C@H]2[C@@H]3C[C@H](F)C4=CC(=O)C=C[C@]4(C)[C@@]3(F)[C@@H](O)C[C@]2(C)[C@@]1(O)C(=O)CO | – | inactive | inactive | inactive | inactive | inactive | – | inactive | inactive | -2.74% and -3.01% | – | – | – | – | – | –

Reference: PubChem BioAssay (NCATS)
